Each structure is given as a SMILES string. Among all 52,000 compounds or so, about 1,700 (3.3%) were called active. What follows is part of a selection rich in actives, with near analogues and random picks from the rest. A number with no mark means an inactive call. Cut-off read from the data, not from the text of the source: active = survival mostly below about 52% (no sharp cut-off); inactive = mostly above about 56%.

The subject of this experiment is Wild type. Kind of experiment: growth inhibition of S. aureus wild type versus tarO mutant, primary screen, teichoic acid synthesis inhibitors, RN4220, OD600 (AID 463173). Particulars: S. aureus RN4220 wild type/DeltatarO growth, OD600, 18 h, hits give low values, screened at 18.75 µg/mL (by protocol).
For `CCc1ccc(C2C(C(=O)Nc3ccccc3OC)=C(C)Nc3c(C(=O)Nc4ccc(C)cc4)cnn32)cc1` (stereo not given), the survival was 74%.

In the case of `Cc1ccc(Cn2cc(S(=O)(=O)c3cccc(C)c3)c(=O)c3cc(F)c(N4CCOCC4)cc32)cc1`, the survival is 82%.

For `CN1CN2C(=O)N3CN(C)CN4C(=O)N(C1)C2C34` (stereo not given), the survival was 110%.

For `CCc1ccccc1NC(c1nnc(-c2cccc(F)c2)o1)c1ccc(F)cc1Cl` (stereo not given), the survival was 86%.

`CCN(CC)CCCNC(=O)c1c(C)oc2ncnc(N3CCOCC3)c12`: the survival is 136%.

Consider `N=c1nc(N)nc2n1NC(c1ccc(F)cc1)=CS2`, for which the survival was 108%.

Consider `O=C1CC(c2ccccc2)Cc2[nH]c(=O)c(C(=O)Nc3ccc(F)cc3)cc21` (stereo not given), for which the survival is 75%.

In the case of `COc1ccc(-n2c(SC)nc3sc4c(c3c2=O)CCN(C(C)=O)C4)cc1`, the survival was 126%.

As for `Cc1cc(C)cc(C(=O)N(Cc2nc(-c3ccc(Cl)cc3)no2)C(C)C)c1`, the survival was 17%.

As to `Cc1ccccc1C(=O)Nc1sc2c(c1C(=O)N1CCC(C)CC1)CCCC2`, the survival was 64%.

Turning to `COc1ccc(Cl)c2sc(NC(=O)c3ccc(S(=O)(=O)N4CCCC4)cc3)nc12`, the survival was 73%.

Take `Cc1ccc(NC(=O)NC(C)c2c(-n3cccc3)sc(C)c2C)cc1F` (stereo not given): the survival is 74%.

Consider `Cc1cccc(C(=O)N2CCc3cc(CNC(=O)c4cc5ccccc5[nH]4)ccc32)c1`, for which the survival is 72%.

In the case of `CSc1nc2ccc(S(=O)(=O)N3CCCCC3)cc2s1`, the survival is 105%.

Take `CCOc1ccc(-c2cc3nc(C4CCN(C(=O)OC(C)(C)C)CC4)c(C(=O)Nc4c(C)cccc4C)cn3n2)cc1`: the survival is 86%.

As for `CCCN1CCN(CCCNC(=O)c2ccc3c(c2)sc2nc(-c4ccc(OC)cc4)cn23)CC1`, the survival is 81%.

In the case of `Cc1ccc(C2CCN(C(=O)Nc3ccc(Cl)cc3)C2)cc1` (stereo not given), the survival is 71%.

Turning to `CCCCOc1ccc(CN2C(=O)C(=O)c3cc(C)ccc32)cc1OC`, the survival was 87%.

On to `COc1ccc(CC(=O)NCc2ccc3c(c2)CCN3C(C)=O)cc1OC`, for which the survival is 78%.

Regarding `CCc1cccc(-n2c(C)nc3c(cnn3-c3ccc(Cl)cc3)c2=O)c1`, the survival was -2% (active).

With `Cc1cc(C)cc(-n2c(SCC(=O)N3CCC(C)CC3)nc3c([nH]c4ccccc43)c2=O)c1`, the survival is -1% (active).

As to `COc1ccc(S(=O)(=O)N2CCN(Cc3ccc4c(c3)OCO4)CC2)cc1OC`, the survival was 78%.

Regarding `COC(=O)c1ccc(OC)c(CN2CCCN(Cc3ccc(C)cc3)S2(=O)=O)c1`, the survival was -3% (active).

For the compound `Oc1c(C(c2ccccc2Cl)N2CCOCC2)sc2nc(-c3ccco3)nn12` (stereo not given), the survival is -2% (active).

On to `Cc1ccc(NC(=O)c2ccc(CN3CC(=O)N4CCCCC4C3=O)cc2)cc1C` (stereo not given), for which the survival is 73%.

Consider `COc1ccc2c(c1)c1c(c(=O)n(CCc3ccccc3)c(=O)n1Cc1cccc(F)c1)n2C`, for which the survival was 63%.

Take `Cc1ccc(Cn2c(=O)n(CCc3ccccc3)c(=O)c3c(C)c(C)sc32)cc1`: the survival is 22% (active).

Turning to `CCN1CCc2c(sc(NC(=O)CSc3ccccc3)c2-c2nc3ccccc3s2)C1`, the survival was -6% (active).

For the compound `COc1ccc(CNC(=O)CCc2c(C)nn(-c3ccc(N4CCCCC4)nn3)c2C)c(OC)c1`, the survival is 64%.

`CCOC(=O)c1ccc(CSc2nnc3cc(C)c4ccccc4n23)cc1`: the survival is 108%.

As to `Cn1c(SCCC(=O)O)nnc1-c1ccncc1`, the survival is 105%.

As to `CC(C)(C)OC(=O)N1CCC(c2nnc(SCc3cccc(Cl)c3)o2)CC1`, the survival was 0% (active).

In the case of `COCCn1c(SCC(=O)c2c(C)[nH]c3ccccc23)nc2cc(C(=O)NC(C)C)ccc2c1=O`, the survival was 74%.

With `Cc1ccc(S(=O)(=O)c2nc(-c3ccccc3F)oc2N2CCCCC2)cc1`, the survival was 17% (active).

Turning to `CCOC(=O)c1c(NC(=O)c2ccc(OC)c(OC)c2)sc2c1CCCCC2`, the survival was 69%.

Take `CCOc1cc(CNCCSc2nnnn2C)cc(Cl)c1OCc1ccc(Cl)cc1`: the survival is -2% (active).

As for `CCOc1ccc(N(CC(=O)Nc2ccccc2)S(C)(=O)=O)cc1`, the survival was 110%.

On to `CCCOc1ccc(-c2nc(N3CCC(C)CC3)c3ccccc3n2)cc1`, for which the survival is -2% (active).

As for `Cc1ccc(CNC(=O)CSc2c3c(nc4ccc(Cl)cc24)CCCC3)cc1`, the survival was 80%.

Regarding `CC1CCCN(c2ccc(C(=O)NCc3ccccc3)cn2)C1` (stereo not given), the survival is 103%.

Regarding `COc1ccc(N2CCN(C(=O)c3cc(-c4ccc(C)c(F)c4)on3)CC2)cc1`, the survival was 106%.

Take `CCOC(=O)c1ccc(N=C2NC(=O)/C(=C/c3ccc(N4CCOCC4)cc3)S2)cc1`: the survival was 107%.

On to `Cc1ccccc1C(=O)Oc1c(Sc2ccccc2)c(C)nn1C(C)(C)C`, for which the survival was 50%.

As for `Cc1ccc(Cl)cc1N1CCN(c2nc3ccc(C(=O)c4ccccc4)cc3n3cnnc23)CC1`, the survival is -6% (active).

Turning to `Clc1cccc(-c2noc3ncnc(NC4CCCCC4)c23)c1`, the survival is 79%.

As to `Cn1c(C(=O)NCCc2ccccc2)cc2cc(S(=O)(=O)N3CCCCC3)ccc21`, the survival is 73%.

`Cc1ccc(CNC(=O)c2ccc3c(c2)CCN3S(=O)(=O)c2ccccc2)cc1`: the survival is 84%.

On to `O=C(NCCc1ccccc1)c1cc(-c2cccc(Cl)c2)on1`, for which the survival is 87%.

With `Cc1cc(C)n(-c2nc3ccccc3nc2Nc2ccc(N(C)C)cc2)n1`, the survival was 2% (active).

For the compound `O=C(CSc1nnc(CNC(=O)c2ccccc2F)n1-c1ccccc1)Nc1ccccc1F`, the survival is 66%.

Regarding `CCOC(=O)c1cccc(NC(=O)N2CCC(CN3CCc4ccccc4C3)CC2)c1`, the survival is 71%.

Take `O=C(COc1ccc(Cl)cc1)NCCc1csc(-c2ccc(F)cc2)n1`: the survival was 73%.

Turning to `O=S(=O)(NCc1ccc(F)cc1)c1ccc2[nH]c3c(c2c1)CCCC3`, the survival is -3% (active).

For the compound `COC(=O)c1ccc(Cn2c(=O)cc(C)c3c(C)nn(C)c32)cc1`, the survival is 53%.

As to `COc1ccc(-c2cc(C(F)(F)F)nc(SCC(=O)NCCc3ccc(OC)c(OC)c3)n2)cc1`, the survival is 70%.

In the case of `CCN(Cc1ccccc1)S(=O)(=O)c1ccc(F)c(C(=O)Nc2cc(C)ccc2OC)c1`, the survival was 120%.

On to `CN(C)c1oc(/C=C/c2ccc(F)cc2)nc1C#N`, for which the survival is 87%.

In the case of `COc1ccccc1CCNC(=O)C(C)Sc1nc(-c2ccccc2)cc(C(F)(F)F)n1` (stereo not given), the survival is 53%.

With `COc1cc2c(c(OC)c1)C(c1cccc(F)c1F)CC(=O)N2` (stereo not given), the survival was 82%.

In the case of `O=C1CC2C(=O)NCCN2C(=NC(=O)c2ccc(Cl)cc2)N1` (stereo not given), the survival was 100%.

Regarding `CCc1ccc(NC(=O)CSc2nc(=O)n(Cc3ccncc3)c3c2CCC3)cc1`, the survival is 80%.

As for `COc1ccc(-c2nc(CSCC(=O)N3CCN(c4cccc(C)c4C)CC3)c(C)o2)cc1OC`, the survival is 22%.

For the compound `CC(=O)NC1CC(=O)N(c2ccc3c(c2)OCCO3)C1` (stereo not given), the survival is 66%.

With `COc1ccc(-n2c(=O)c3sc4ccccc4c3n(Cc3ccccc3C)c2=O)cc1OC`, the survival is 89%.

Take `O=C(Cn1c(=O)nc(-c2ccccc2)c2ccccc21)NCc1ccc(F)cc1`: the survival is 68%.

The values above are taken from PubChem BioAssay AID463173 (ICCB-Longwood Screening Facility, Harvard Medical School, 2010).
